Screens as filed in PubChem.
Efflux pump inh: inhibitors of Candida efflux pumps in yeast, primary screen, S. cerevisiae, Nile Red, multiplex. S. cerevisiae Candida pump triplex. inhibition, % at 10 µM. hit rate 0.44% among 330,000. AID 485275, 2010;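 active means plate passing quality check with inhibition over a set limit, or well fluorescence over plate mean plus 4 SD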;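 further: Nile Red retained in pooled yeast measured as flow cytometry median fluorescence; higher means more Nile Red kept so more efflux inhibition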
SKN-1 block: suppressors of acrylamide-induced Pgst-4::GFP reporter in worms, primary screen, SKN-1 inhibitor project, whole organism, uHTS, GFP/RFP fluorescence ratio, strain VP596. C. elegans VP596 Pgst-4::GFP/RFP ratio, 24 h. inhibition, % at 21.8 µM. hit rate 0.49% among 360,000;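 active means interference check ratio from 0.5 to 1.5 plus GFP to RFP signal ratio inhibition reaching or exceeding a fixed threshold, cut at about 30% in these data, passing the limit was not always enough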
HGIII-sPLA2 inh: human group III sPLA2 inhibitors, primary screen, biochemical, QFRET, BODIPY PC-A2 liposome substrate. Group 3 secretory phospholipase A2 (Homo sapiens), Q9NZ20. QFRET BODIPY PC-A2 liposome hydrolysis, fluorescence. inhibition, % at 12.2 µM. hit rate 0.56% among 370,000;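 active means inhibition above mean plus 3 SD of compounds lying within the high and low control bounds, cut at about 19% in these data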
Target sequence (Q9NZ20 whole entry, looked up): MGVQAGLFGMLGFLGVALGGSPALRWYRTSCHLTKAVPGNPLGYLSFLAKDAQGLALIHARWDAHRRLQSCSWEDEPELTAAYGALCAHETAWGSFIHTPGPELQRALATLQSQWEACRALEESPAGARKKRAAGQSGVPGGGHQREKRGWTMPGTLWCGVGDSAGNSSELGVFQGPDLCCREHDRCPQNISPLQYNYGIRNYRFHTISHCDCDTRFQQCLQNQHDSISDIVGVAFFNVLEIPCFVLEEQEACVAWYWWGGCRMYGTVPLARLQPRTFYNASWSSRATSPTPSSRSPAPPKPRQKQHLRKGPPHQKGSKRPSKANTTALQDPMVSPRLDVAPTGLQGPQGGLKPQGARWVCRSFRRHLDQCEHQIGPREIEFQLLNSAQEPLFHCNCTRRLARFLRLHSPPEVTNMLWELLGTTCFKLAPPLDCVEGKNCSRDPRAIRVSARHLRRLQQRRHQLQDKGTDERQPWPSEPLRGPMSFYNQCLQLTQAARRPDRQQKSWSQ
SUMO Mot1 rescue: yeast Mot1-301 growth rescue at high temperature, primary screen, SUMOylation pathway inhibitor project, S. cerevisiae, ATP luminescence, 38.5C | S. cerevisiae Mot1-301 growth rescue; percent above DMSO median, 100 means doubled | growth rescue, % at 18.8 µM | hit rate 1% among 320,000;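 active means every valid replicate shows activation above 250% relative to neutral control wells; inactive means the rest, any valid replicate at or below 250%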
Yeast Mot1 SUMO: growth restoration of Mot1-301 yeast on galactose, dose response, SUMO pathway inhibitor project, whole organism, S. cerevisiae, ATP luminescence, cherry-picked samples; shares compounds with SUMO Mot1 rescue; S. cerevisiae Mot1-301 galactose growth, 24 h; -100 = growth of slx-deleted rescue strain; growth activity, percent, % at 42 µM; 2,300 tested, under 10 active; AID 493004, 2010;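 active means Signal drops as the depositor expects, and the fitted half-maximal dose is no more than ten times the top valid tested dose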;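 further: more negative values mean stronger growth rescue toward the control strain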
Yeast cmpd fluor: counter-screen for efflux pump inhibitors: compound fluorescence. S. cerevisiae AD/pABC3, flow cytometry. hit rate 4% among 1,700. fluorescence ratio to DMSO, % at 10 µM. shares compounds with Efflux pump inh. AID 588517;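 active means fluorescence ratio to DMSO above its plate's cutoff, the plate mean ratio plus 5 SD, cut at about 210% in these data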;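 further: unstained yeast with no Nile Red so the signal is compound autofluorescence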
CaMdr1 efflux inh: inhibitors of Candida albicans Mdr1 efflux, confirmation, flow cytometry, singleplex, Cherry Pick1 set | shares compounds with Efflux pump inh | S. cerevisiae AD/CaMDR1, Nile Red efflux | inhibition, % at 10 µM | hit rate 1% among 1,700 | AID 588518, 2011; in the data active means inhibition above about 26%;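 further: higher means more Nile Red retained so more efflux inhibition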
CaCdr2 efflux inh: inhibitors of Candida albicans Cdr2 efflux pump, confirmation, S. cerevisiae AD/CaCDR2, flow cytometry, cherry pick 1, singleplex; shares compounds with Efflux pump inh; Nile Red retention; Nile Red retention ratio vs DMSO, % at 10 µM; hit rate 4% among 1,700; in the data active means Nile Red retention ratio vs DMSO above about 190%;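 further: higher ratio means more blocking of Cdr2 efflux of the dye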
CaCdr1 efflux inh: inhibitors of Candida albicans Cdr1 efflux pump, confirmation, S. cerevisiae AD/CaCDR1, flow cytometry, cherry pick 1, singleplex; shares compounds with Efflux pump inh; AID 588522, 2011; hit rate 1% among 1,700; Nile Red efflux; inhibition, % at 10 µM;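 active means inhibition above the screen-wide mean plus twice its standard deviation, cut at about 32% in these data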
hGIII sPLA2 conf: human group III sPLA2 inhibitors, confirmation, biochemical, QFRET, triplicate; shares compounds with HGIII-sPLA2 inh; inhibition, % at 12.2 µM; recombinant hGIII-sPLA2, BODIPY PC-A2 QFRET fluorescence; hit rate 34% among 2,000;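 active means mean inhibition across triplicates above the hit cutoff set in the earlier primary screen, cut at about 19% in these data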
535nm interf: 535nm fluorescence optical interference, confirmation, artefact control for HGIII-sPLA2 inhibitor project, biochemical, QFRET; AID 743282, 2014; hit rate 8.5% among 2,000; inhibition, % at 12.2 µM; BODIPY FL product fluorescence interference; shares compounds with HGIII-sPLA2 inh;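 active means average inhibition above the solvent-only control mean plus 3 SD, cut at about 6% in these data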
Each line names hits and unclear results; the compound was inactive in the other large screens (follow-up assays come after a bar, where shown); ! = a repeat was not active. This is a sample that favours compounds with a hit; in the whole collection about 2.2% have one here.

ClCCN(CCCl)c1ccc(C=NNc2ncccn2)cc1	none (no result: Efflux pump inh, SUMO Mot1 rescue)
CC(C)Oc1ccc(C2(C#N)CC[N+](C)(C)CC2)cc1	HGIII-sPLA2 inh 22, SUMO Mot1 rescue 670 | Yeast Mot1 SUMO inactive | hGIII sPLA2 conf inactive | 535nm interf inactive
COc1ccc(OCC(=O)N2CCN(Cc3ccc4c(c3)OCO4)CC2)cc1	none
CN1C2CCC1CC(OC(=O)c1ccc([N+](=O)[O-])cc1)C2 (configuration not stated)	SUMO Mot1 rescue 474 | Yeast Mot1 SUMO inactive
CN1C(=O)C(=Cc2ccc(N3CCCCC3)o2)C(=O)N(C)C1=S	SUMO Mot1 rescue 848 | Yeast Mot1 SUMO inactive
O=C(N/N=C/c1c(O)n(Cc2ccccc2)c(=O)[nH]c1=O)c1ccccc1O	Efflux pump inh 14, SKN-1 block 37 | Yeast cmpd fluor inactive | CaMdr1 efflux inh inactive | CaCdr2 efflux inh inactive | CaCdr1 efflux inh inactive
Oc1ccc(-[n+]2c(-c3ccccc3)cc(-c3ccccc3)cc2-c2ccccc2)cc1	none
CCN1/C(=C\C=C\C2=[N+](CC)c3ccccc3C2(C)C)C(C)(C)c2ccccc21	Efflux pump inh 3.2 (no result: HGIII-sPLA2 inh) | CaMdr1 efflux inh inactive | CaCdr2 efflux inh 251 | CaCdr1 efflux inh inactive
C=CCN1C(=O)NC(=O)/C(=C/c2cc3c4c(c2)CCCN4CCC3)C1=O	Efflux pump inh 1.6 | Yeast cmpd fluor inactive | CaMdr1 efflux inh inactive | CaCdr2 efflux inh inactive | CaCdr1 efflux inh inactive
CC(=O)OC1N=C(c2ccccc2Cl)c2cc(Br)ccc2NC1=O (configuration not stated)	none
O=Cc1cn(Cc2ccccc2F)c2ccccc12	SUMO Mot1 rescue active | Yeast Mot1 SUMO inactive
CC(C)[C@H]1C(=O)O[C@H](C(C)C)C(=O)N(C)[C@@H](C(C)C)C(=O)O[C@H](C(C)C)C(=O)N(C)[C@@H](C(C)C)C(=O)O[C@H](C(C)C)C(=O)N1C	Efflux pump inh 86 (no result: HGIII-sPLA2 inh) | Yeast cmpd fluor inactive | CaMdr1 efflux inh 123 | CaCdr2 efflux inh inactive | CaCdr1 efflux inh 80
COc1cc(CN2C(=O)NC(=O)C3(Cc4cc(C)ccc4N(C)C3)C2=O)cc(OC)c1 (configuration not stated)	none
CCC12CN3CCN(CC(C3)/C1=N/NC(=O)c1ccncc1)C2	SUMO Mot1 rescue 507 | Yeast Mot1 SUMO inactive
COc1ccccc1/C=C1\C(=O)NC(=S)N(c2ccccc2)C1=O	none
Clc1ccc(Cl)c(Cl)c1	none (no result: Efflux pump inh, SKN-1 block, SUMO Mot1 rescue)
CC(C)C(CN1CCC(C)(c2cccc(O)c2)[C@@H](C)C1)NC(=O)C1Cc2ccc(O)cc2CN1 (some centres not stated)	none (no result: Efflux pump inh, SKN-1 block, SUMO Mot1 rescue)
COc1ccc(C(=O)O)cc1OC	none (no result: Efflux pump inh, SUMO Mot1 rescue)
CCN(CC)c1ccc(N=Cc2c(O)n(Cc3ccccc3)c(=O)[nH]c2=O)cc1	SUMO Mot1 rescue 385! | Yeast Mot1 SUMO inactive
Fc1ccc2c(c1)nnn2C1CCN(Cc2c(Cl)cccc2Cl)CC1	none
N=c1c[n+](C2CCCCC2)[n-]o1	SUMO Mot1 rescue 484 | Yeast Mot1 SUMO inactive
Cc1cccc(NC2=NCCCS2)c1C	none
CC[n+]1c(/C=C/C=C/c2ccc(N(C)C)cc2)sc2ccccc21	Efflux pump inh 9.9, HGIII-sPLA2 inh 37 | Yeast cmpd fluor active | CaMdr1 efflux inh inactive | CaCdr2 efflux inh inactive | CaCdr1 efflux inh inactive
Cc1cccc2nc(-c3ccccc3)c(-c3ccc(CN4CCC(n5c(=O)[nH]c6cc(Cl)ccc65)CC4)cc3)nc12	none (no result: Efflux pump inh, SKN-1 block, SUMO Mot1 rescue)
Cc1ccsc1C(=O)C1CCCN(Cc2cnc(N3CCCC3)s2)C1 (configuration not stated)	none
O=C(NCCN1CCC2(CC1)C(=O)NCN2c1ccccc1)C(c1ccccc1)c1ccccc1	none (no result: Efflux pump inh, SKN-1 block, SUMO Mot1 rescue)
CN1C(=O)NC(=O)[C@]2(Cc3ccccc3N3CCN(c4ccccc4)CC32)C1=O (some centres not stated)	SUMO Mot1 rescue 663 | Yeast Mot1 SUMO inactive
Cc1ccccc1NC1=NCCCS1	SUMO Mot1 rescue 469 | Yeast Mot1 SUMO inactive
CN=C1CN(O)C(c2ccccc2)=c2cc(Cl)ccc2=N1	none
CCOP(=O)(Cc1cc(C(=O)CC)c(C)o1)OCC	SUMO Mot1 rescue 658 | Yeast Mot1 SUMO inactive
Cn1c(O)c(C(c2ccccn2)c2c(O)n(C)c(=S)n(C)c2=O)c(=O)n(C)c1=S	SUMO Mot1 rescue 477 | Yeast Mot1 SUMO inactive
CN1C2CCC1CC(OC(=O)CCN1CCCC1)C2 (configuration not stated)	Efflux pump inh 0.5 | Yeast cmpd fluor inactive | CaMdr1 efflux inh inactive | CaCdr2 efflux inh inactive | CaCdr1 efflux inh inactive
Clc1cnc(Oc2ccc(Oc3ncc(Cl)cc3Cl)cc2)c(Cl)c1	SUMO Mot1 rescue 623 | Yeast Mot1 SUMO inactive
[N-]=[N+]=NCCN1CCC(O)CCC1=O (configuration not stated)	SUMO Mot1 rescue active | Yeast Mot1 SUMO inactive
CC(C)CC1C(C#N)=C(N)Oc2c1c(=O)oc1ccccc21 (configuration not stated)	none
O=Cc1cn(Cc2c(F)cccc2Cl)c2ccccc12	none
Fc1ccc2c(c1)nnn2C1CCN(Cc2nnnn2C2CCCCC2)CC1	SUMO Mot1 rescue 733 | Yeast Mot1 SUMO inactive
FC(F)(F)c1cccc(NC2=NCCS2)c1	none (no result: Efflux pump inh, SUMO Mot1 rescue)
Fc1ccccc1CN1CCN(c2ccc(Cl)cc2)CC1	Efflux pump inh 1.7 | Yeast cmpd fluor inactive | CaMdr1 efflux inh inactive | CaCdr2 efflux inh inactive | CaCdr1 efflux inh inactive
